High-throughput results as filed in PubChem BioAssay.
Only some compounds are listed: those with a hit (about 7.6% of all), similar ones and a draw of the others.
HCV NS3h FP: hepatitis C NS3 helicase inhibition, primary screen. NS3h Cy5-dT15 DNA binding, fluorescence polarization. hit rate 1.6% among 16,000. inhibition, % at 100 µM;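 active = inhibition above the average over every tested compound plus 3 SD, cut at about 40% in these data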
Cy5 interf NS3h: Cy5 fluorescence interference, HCV helicase counter-screen; hit rate 6% among 16,000; fluorescence interference ratio at 100 µM; AID 720488; Cy5-dT15 DNA with NS3h; actives lie on both sides; signal over control mean, under 1 quenches;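 active = compound fluorescence over control fluorescence at most 0.8, a quencher, or at least a set upper limit, an enhancer; inactive = ratio between 0.8 and the set upper limit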
HCV NS3h conf: confirmation of hepatitis C virus NS3 helicase inhibitors. shares compounds with HCV NS3h FP. NS3h binding to Cy5-dT15 DNA, fluorescence polarization. hit rate 20% among 240. inhibition, % at 100 µM;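 active = percent inhibition of 50% or more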
SSB FP counter: counter-screen for HCV NS3 helicase inhibitors: E. coli SSB binding. shares compounds with HCV NS3h FP. E. coli SSB binding Cy5-dT15, fluorescence polarization. inhibition, % at 100 µM. hit rate 40% among 240;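 active = inhibition of at least 50%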;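 note: displacers lower Cy5 polarization so higher inhibition means more SSB displaced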
Target sequence (P0AGE0 whole entry, looked up): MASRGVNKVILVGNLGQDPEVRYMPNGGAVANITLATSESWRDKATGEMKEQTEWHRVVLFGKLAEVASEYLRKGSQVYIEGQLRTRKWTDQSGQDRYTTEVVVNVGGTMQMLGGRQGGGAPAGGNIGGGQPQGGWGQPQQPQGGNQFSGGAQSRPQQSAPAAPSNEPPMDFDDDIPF
Cy5 SSB interf: counter-screen for HCV NS3 helicase inhibitors: fluorescence interference; Cy5-dT15/E. coli SSB fluorescence interference; actives lie on both sides; fluorescence interference ratio at 100 µM; shares compounds with HCV NS3h FP; hit rate 8% among 240;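 active = fluorescence interference ratio at or above 1.2, signal boosting, or at or below 0.8, signal quenching; inactive = ratio between 0.8 and 1.2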;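 note: ratio of compound well signal to mean negative control signal so 1 means no effect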
Cy5 fluor confirm: confirmation counter-screen for HCV NS3 helicase inhibitors: fluorescence interference | shares compounds with HCV NS3h FP | Cy5-dT15 DNA/NS3h fluorescence interference counterscreen | fluorescence interference ratio at 100 µM, hits read low | hit rate 44% among 240 | AID 720489;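 active = fluorescence interference ratio at or below 0.8 quencher or at or above a set limitenhancer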;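 note: ratio of compound fluorescence to mean of negative controls so 1 means no interference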
Active calls of the source: *.

What do the screens show for `COC(=O)c1ccc(C(=O)OC)c(NC(=O)COc2ccc(Cl)cc2C)c1`?
HCV NS3h FP: 8; Cy5 interf NS3h: 1.2

What do the screens show for `O=C1NC(=O)N(c2ccc(Cl)cc2)C(=O)/C1=C/c1ccc(-c2ccccc2C(=O)O)o1`?
HCV NS3h FP: 44*; Cy5 interf NS3h: 1.2; HCV NS3h conf: 56*; SSB FP counter: 30; Cy5 SSB interf: 0.95; Cy5 fluor confirm: 0.91

Results for CCN(CC)CCNC(=O)c1ccc(NC(=S)NC(=O)c2cccnc2)cc1 ?
HCV NS3h FP: 63*; Cy5 interf NS3h: 0.72*; HCV NS3h conf: 41; SSB FP counter: 36; Cy5 SSB interf: 0.77*; Cy5 fluor confirm: 0.81

How did COc1c(F)c(F)c(-c2c(F)c(F)c(OC)c(F)c2F)c(F)c1F do in these assays?
HCV NS3h FP: 3; Cy5 interf NS3h: 1.1

What do the screens show for `O=C(Nc1ccc(C(=O)O)cc1)/C(=C/c1cccc([N+](=O)[O-])c1)NC(=O)c1ccccc1`?
HCV NS3h FP: 1; Cy5 interf NS3h: 0.97

Results for Cc1ccc(OCC(=O)Nc2ccc(I)cc2Cl)cc1 ?
HCV NS3h FP: 13; Cy5 interf NS3h: 1

What do the screens show for `O=C1C(=Cc2ccccc2)C(=O)c2ccccc21`?
HCV NS3h FP: 46*; Cy5 interf NS3h: 1; HCV NS3h conf: 26; SSB FP counter: -3; Cy5 SSB interf: 1; Cy5 fluor confirm: 0.78*

What do the screens show for `N/C(=N/OC(=O)COc1ccc2ccccc2c1)c1ccc([N+](=O)[O-])cc1`?
HCV NS3h FP: 5; Cy5 interf NS3h: 1.1

How did CN(C)c1ccc(/C=C2\C(=O)NC(=S)N(c3ccc(Br)cc3)C2=O)cc1 do in these assays?
HCV NS3h FP: 64*; Cy5 interf NS3h: 1.3*; HCV NS3h conf: 20; SSB FP counter: 96*; Cy5 SSB interf: 1.2*; Cy5 fluor confirm: 0.87

Results for COc1ccccc1C(=O)Nc1ccc(Br)cc1 ?
HCV NS3h FP: 0; Cy5 interf NS3h: 0.91

What do the screens show for `O=C(CSc1nnc(-c2ccco2)n1-c1ccccc1)Nc1ccccc1[N+](=O)[O-]`?
HCV NS3h FP: 4; Cy5 interf NS3h: 0.98

Results for O=C(CC1S/C(=N/N=C\c2ccccc2)NC1=O)Nc1ccc(C(=O)O)cc1 (stereo not drawn) ?
HCV NS3h FP: 128*; Cy5 interf NS3h: 1.1; HCV NS3h conf: 53*; SSB FP counter: 101*; Cy5 SSB interf: 0.87; Cy5 fluor confirm: 0.78*

What do the screens show for `COc1ccc(/C=C2\C(=O)NC(=O)N(c3cc(C)cc(C)c3)C2=O)cc1`?
HCV NS3h FP: 21; Cy5 interf NS3h: 1.1

What do the screens show for `N#C/C(=C\c1cccc2ccccc12)c1nc(-c2ccc(Br)cc2)cs1`?
HCV NS3h FP: 4; Cy5 interf NS3h: 1

How did CCOC(=O)c1c(NC(=O)/C=C/c2ccc(C)o2)sc(C)c1C do in these assays?
HCV NS3h FP: 61*; Cy5 interf NS3h: 0.99; HCV NS3h conf: 2; SSB FP counter: 3; Cy5 SSB interf: 0.97; Cy5 fluor confirm: 0.74*

Results for Cc1ccc(NC(=O)c2ccc(I)cc2)cc1Cl ?
HCV NS3h FP: 4; Cy5 interf NS3h: 1.1

Results for O=C1NC(=S)N(c2ccc(Cl)cc2)C(=O)/C1=C\c1ccc(-c2cccc(C(=O)O)c2)o1 ?
HCV NS3h FP: 72*; Cy5 interf NS3h: 1; HCV NS3h conf: 57*; SSB FP counter: 98*; Cy5 SSB interf: 0.92; Cy5 fluor confirm: 0.91

Results for O=C(Nc1ccccc1O)c1ccc(-c2ccc(Cl)cc2Cl)o1 ?
HCV NS3h FP: -6; Cy5 interf NS3h: 1.1

Results for CC(C)CN1C(=O)/C(=C/c2ccc(Cl)c(Cl)c2)SC1=S ?
HCV NS3h FP: 14; Cy5 interf NS3h: 0.97

What do the screens show for `CCOC(=O)c1ccc(-c2ccc(/C=C3/SC(=S)N(CC(=O)O)C3=O)o2)cc1`?
HCV NS3h FP: 37; Cy5 interf NS3h: 0.84

Results for Cc1ccc(NC(=O)C2CC(=O)N(c3ccc(Br)cc3)C2)cc1Cl (stereo not drawn) ?
HCV NS3h FP: 20; Cy5 interf NS3h: 1

How did CC(O)=C(C(=S)NC(=O)c1ccccc1)C(N)=NC(=O)c1ccccc1 do in these assays?
HCV NS3h FP: -3; Cy5 interf NS3h: 1

What do the screens show for `CCc1c(C#N)c(N)nc(SCC(=O)c2cc3ccccc3oc2=O)c1C#N`?
HCV NS3h FP: 30; Cy5 interf NS3h: 1.1; HCV NS3h conf: -4; SSB FP counter: 3; Cy5 SSB interf: 1; Cy5 fluor confirm: 0.76*

What do the screens show for `Cc1ccc(N2C(=O)/C(=C\c3ccc(-c4ccc(Cl)c(C(=O)O)c4)o3)C(=O)NC2=S)cc1`?
HCV NS3h FP: 83*; Cy5 interf NS3h: 0.86; HCV NS3h conf: 48; SSB FP counter: 94*; Cy5 SSB interf: 0.88; Cy5 fluor confirm: 0.73*

How did COc1ccc(CNS(=O)(=O)c2ccc(C)cc2)cc1 do in these assays?
HCV NS3h FP: 7; Cy5 interf NS3h: 0.99

Results for COc1ccc(N(CC(=O)Nc2ccccc2Br)S(=O)(=O)c2ccccc2)cc1Cl ?
HCV NS3h FP: 10; Cy5 interf NS3h: 1.1

How did CCOC(=O)c1c(-c2ccc(C)cc2)csc1NC(=O)C1CC1 do in these assays?
HCV NS3h FP: 8; Cy5 interf NS3h: 1

Results for COC(=O)c1ccc(-c2ccc(/C=C3/SC(=S)N(C)C3=O)o2)cc1 ?
HCV NS3h FP: -7; Cy5 interf NS3h: 0.88

Results for CCc1cccc(NC2(c3ccccc3)C(=O)c3ccccc3C2=O)c1 ?
HCV NS3h FP: 69*; Cy5 interf NS3h: 0.76*; HCV NS3h conf: 11; SSB FP counter: 17; Cy5 SSB interf: 0.93; Cy5 fluor confirm: 0.94

How did Cc1ccc(S(=O)(=O)n2cc(C=C3C(=O)NC(=S)NC3=O)c3ccccc32)cc1 do in these assays?
HCV NS3h FP: 61*; Cy5 interf NS3h: 0.82; HCV NS3h conf: 20; SSB FP counter: 82*; Cy5 SSB interf: 0.86; Cy5 fluor confirm: 0.85

What do the screens show for `Cc1ccc2nc(-c3ccc([N+](=O)[O-])cc3)cn2c1`?
HCV NS3h FP: 5; Cy5 interf NS3h: 0.98

How did Cc1cc(OCC(=O)OC(C)C)c2c(-c3ccccc3)cc(=O)oc2c1 do in these assays?
HCV NS3h FP: 11; Cy5 interf NS3h: 1.1

What do the screens show for `Cc1ccc(C(C)C)c(OCC(=O)Nc2cccc(C)n2)c1`?
HCV NS3h FP: 15; Cy5 interf NS3h: 0.92

Results for O=C(NC(=S)Nc1ccc(S(=O)(=O)Nc2nccs2)cc1)c1sc2ccccc2c1Cl ?
HCV NS3h FP: 26; Cy5 interf NS3h: 0.92

How did O=C(O)CC(C(=O)O)c1c[nH]c2ccccc12 (stereo not drawn) do in these assays?
HCV NS3h FP: -5; Cy5 interf NS3h: 1.1

Results for O=C1NC(=S)N(c2ccccc2)C(=O)/C1=C/c1ccc(-c2cccc(C(=O)O)c2)o1 ?
HCV NS3h FP: 83*; Cy5 interf NS3h: 1; HCV NS3h conf: 26; SSB FP counter: 82*; Cy5 SSB interf: 0.84; Cy5 fluor confirm: 0.79*
